90 compounds from PubChem BioAssay AID602247 (The Scripps Research Institute Molecular Screening Center, 2012) can be followed below.

Hit rate of the full screen: of about 360,000 compounds, about 80 (0.02%) were called active. This is one part of a sample in which actives are shown more often than they occur.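 How the source made its calls: active means activation above the run cutoff, the mean activation of all test compounds plus 3 SD (cut at about 40% in these data); inactive means the rest.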

A short description of the assay: ATP EC20 calcium response enhancers, parental CHO-K1 – cell-based, Fluo-8 calcium fluorescence, full deck, 1536-well, counter-screen for M1 PAM project, primary screen (AID 602247).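 Further: peak over basal fluorescence ratio in a 140 s read after ATP addition.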 Particulars: parental CHO-K1, ATP EC20, Fluo-8 calcium fluorescence; at 3 µM; hits give high values; 0% at ATP EC20, 100% at ATP max. (In general: A counterscreen serves to expose hits that act by an unwanted route or on another target.)
Consider `O=[N+]([O-])c1ccc(N2CCN(c3ccc(F)cc3)CC2)cn1`, for which the activation was -7.83% (inactive).
On to `CC(=O)Nc1ccc(NC(=O)CSCc2cnn(-c3ccccc3)c2-n2cccc2)cc1`, for which the activation is 1.5% (inactive).
On to `COc1ccc(OC)c(NC(=O)CSc2nc3cccnc3n2C)c1`, for which the activation was 9.99% (inactive).
With `CCN1C(=NCC(C)C)N[C@@H](CCc2ccccc2)[C@H](C(=O)NCC(C)C)[C@H]1C`, the activation is 8.06% (inactive).
In the case of `Cc1nc(C(F)(F)F)ccc1C(=O)N1CCC1(C)C(=O)NS(=O)(=O)c1ccccc1Cl` (stereo not given), the activation was 11.4% (inactive).
Turning to `Cc1cc(C)cc(NC(=O)COC(=O)c2cc(C)oc2C)c1`, the activation was 9.08% (inactive).
In the case of `COc1ccc(OC)c(C(=O)NC(CC(N)=O)c2ccc(N3CCC(N4CCCCC4)CC3)c([N+](=O)[O-])c2)c1` (stereo not given) it was 26.1% (inactive).
Take `CC(OC(=O)CNC(=O)c1cccc(F)c1)C(=O)NC1CCCCC1C` (stereo not given): the activation is 10.1% (inactive).
Take `C=CCOc1ccccc1NC(=O)CN1C(=O)CNC1=O`: the activation was 13.6% (inactive).
On to `COc1ccc(C)cc1N(CC(=O)N1CCCC1)S(=O)(=O)c1ccccc1`, for which the activation was 9.46% (inactive).
On to `CCOc1ccccc1NC(=O)C1CCN(S(=O)(=O)c2c(C)nn(C)c2C)CC1`, for which the activation is -1.01% (inactive).
`O=C(Nc1cccnc1)c1cc2cc(Br)ccc2oc1=O`: the activation is -7.52% (inactive).
Consider `C[C@H](NC(=O)[C@@H]1CCCN1C(=O)[C@@H]1CCCN1C(=O)c1ccccc1)c1ccccc1`, for which the activation was 20.5% (inactive).
Take `COC(=O)c1ccccc1NC(=O)C1(S(=O)(=O)c2ccc(Cl)cc2)CC1`: the activation was -15% (inactive).
Turning to `OCC(O)C1OCOC(C(O)CO)C1O` (stereo not given), the activation was -2.45% (inactive).
In the case of `COc1ccccc1N1CCC(N2CCN(CC(C)(C)C)C(CCO)C2)CC1` (stereo not given), the activation was 15.1% (inactive).
`COc1ccc(N2CC(C(=O)NCCS(=O)(=O)N3CCN(c4ccccc4)CC3)CC2=O)cc1` (stereo not given): the activation was -1.18% (inactive).
Regarding `CCOC(=O)c1c(C)n(C)c2ccc(OC)c(NC(=O)CN3CCC4(CC3)OCCO4)c12`, the activation was 7.82% (inactive).
In the case of `NC1=NC(=O)C2(COC(c3ccccc3Cl)OC2)S1` (stereo not given) it was 19% (inactive); in that of `CC(C)NC(=O)c1ccccc1S(=O)c1ccccc1C#N` (stereo not given), 0.52% (inactive).
For `O=S(=O)(c1cccc(C(F)(F)F)c1)N1c2ccccc2-n2cccc2C1c1cccnc1` (stereo not given), the activation is 10.8% (inactive).
As to `Cc1cccc(N2C(=O)C3C(c4ccccc4)OC4(C(=O)c5ccccc5C4=O)C3C2=O)c1` (stereo not given), the activation was 10.9% (inactive).
As for `CCOc1cc2c(Cl)ncnc2c(OCC)c1OCC`, the activation is -10.2% (inactive).
In the case of `CN[C@H](C(=O)NC[C@H]1O[C@@H](n2cnc3c(N)ncnc32)[C@H](O)[C@@H]1O)[C@@H](C)OCc1ccccc1`, the activation was 11.7% (inactive).
As to `Cc1ccc(C(=O)N[C@H](C(=O)N2CCN(c3ncccn3)CC2)C(C)C)cc1`, the activation was 21.1% (inactive).
As to `O=C(Nc1ccc(Br)cc1F)C1CC(=O)N(C2CCCCC2)C1` (stereo not given), the activation was 9.78% (inactive).
Take `O=C1c2cccc3cccc(c23)C(=O)N1c1cccc(O)c1`: the activation was 12.7% (inactive).
Regarding `C/C(=N/NC(=O)CSc1ccccn1)c1ccc([N+](=O)[O-])cc1`, the activation is 22.4% (inactive).
Regarding `O[C@H]1C[C@H](c2ccc(Cl)cc2)N(Cc2cccs2)C[C@@H]1n1cc(C2CC2)nn1`, the activation is 47.2% (active).
In the case of `C/C(=N\NC(=O)COc1ccc(C)cc1[N+](=O)[O-])c1ccc2c(c1)OCCO2`, the activation was 4.27% (inactive).
In the case of `Cc1noc(NS(=O)(=O)c2ccc(NC(=O)c3oc4ccc(F)cc4c3C)cc2)c1C` it was 14.4% (inactive); in that of `Cc1ccc(-c2nnc(Nc3ccc(C(=O)N(C)C)cc3)c3ccccc23)cc1S(N)(=O)=O`, -6.44% (inactive); in that of `Cc1cccc([C@H]2[C@@H]3C=CC[C@@H](C)[C@@H]3C(=O)N2Cc2ccccc2)c1`, -0.48% (inactive).
In the case of `COc1ccc(O)c(C=Nc2cc(C)on2)c1` it was 1.78% (inactive); in that of `CCc1ccc(OCC(=O)NCC(c2ccc(Cl)cc2)N2CCCCC2)cc1` (stereo not given), 11% (inactive); in that of `COc1ccc(-c2ccc(C(=O)NC(C)C)c3occc23)c(C)c1`, 11% (inactive).
In the case of `Cc1ccc(C)c(NC(=O)c2cc(-c3cc(C)cc(C)c3O)n[nH]2)c1` it was -21.6% (inactive); in that of `COc1ccc(NC(=O)NN2CCN(C)CC2)c(OC)c1`, 15.7% (inactive).
In the case of `C[C@H]([C@@H](O)[C@@H](O)[C@@H](C)C(C)(C)C)[C@H]1CC[C@H]2C3CC[C@H]4C[C@H](OS(=O)(=O)O)[C@@H](OS(=O)(=O)O)C[C@]4(C)[C@H]3CC[C@]12C` (stereo not given in full), the activation was 46.3% (active).
In the case of `CCOc1ccc(S(=O)(=O)N(CC(=O)O)c2ccccc2)cc1` it was 12.9% (inactive); in that of `Cc1ccc(-c2ccc(C3=CC(=O)CC(C)(C)C3=O)cc2)cc1`, 8.88% (inactive).
With `Cc1ccc(C)c(NC(=O)C2CC(=O)N(C(C)C)C2)c1` (stereo not given), the activation is 12.2% (inactive).
For `NC(=O)c1ncn([C@@H]2O[C@H](CN=C3NS(=O)(=O)c4ccccc43)[C@@H](O)[C@H]2O)n1` the value was 12.9% (inactive).
Take `O=C(/C=N/O)Nc1ccccc1`: the activation is 6.67% (inactive).
In the case of `O=C(NNS(=O)(=O)c1ccc([N+](=O)[O-])cc1)C1CCCCC1` it was -9.25% (inactive); in that of `O=C(Nc1ccc(Br)cc1)c1cccc(NC(=O)C2C3CC4OC(=O)C2C4C3)c1` (stereo not given), 9.66% (inactive); in that of `Cc1ccc([C@H]2N[C@]3(CCCN(Cc4ccccc4)C3=O)[C@H]3C(=O)N(Cc4ccccc4)C(=O)[C@@H]23)cc1`, 1.9% (inactive).
Take `O=C(O)c1cccc2c1C(=O)N(C1CCCCC1)C2`: the activation is 12.5% (inactive).
For `O=C(c1ccc(=O)[nH]c1)N(Cc1ccco1)C1(C(=O)NC2CCCCC2)CCCCC1`, the activation is 7.15% (inactive).
In the case of `CCn1nc(C)c(/C=N/NC(=O)Cc2ccc(Cl)cc2)c1C`, the activation was 10.4% (inactive).
Regarding `CCOc1cc(/C=N/NC(=O)c2cc(-c3ccccc3)nc3ccccc23)ccc1O`, the activation is 40.7% (active).
For `CN(C)/C=C(\C#N)C(=O)c1cccnc1Oc1ccc(F)cc1F` the value was 13.9% (inactive); for `CCC(C(=O)NC1CCCC1)N(C(=O)Cn1nnc(-c2ccc(C)o2)n1)c1ccc(OC)c(OC)c1` (stereo not given), -0.54% (inactive).
In the case of `CCn1c(O)c(N=NC2=NC(=O)CS2)c2cc(C)ccc21`, the activation was -3.3% (inactive).
Consider `Cc1ccc(C2NC(=S)NC3=C2N2CCC3CC2)cc1` (stereo not given), for which the activation is 12.6% (inactive).
With `CC(C)C(=O)N1CC(=O)Nc2ccc(F)cc2C1c1ccc(F)cc1` (stereo not given), the activation was 3.77% (inactive).
In the case of `O=C(CSCc1ccccc1Cl)NNC(=O)c1ccccc1`, the activation is 2.85% (inactive).
In the case of `CCCC(C(=O)NC1CCCC1)N(C(=O)Cn1nnc(-c2ccc(C)o2)n1)c1cccc(O)c1` (stereo not given) it was 13.1% (inactive); in that of `Cc1cc(C)c(S(=O)(=O)N(C)CC(=O)NCC2CCCO2)c(C)c1` (stereo not given), -22.7% (inactive); in that of `COc1ccc(CN2C(=O)CC(Cc3ccc(C)cc3)C2=O)cc1OC` (stereo not given), 0.86% (inactive).
Turning to `CC(=O)Nc1ccc(NC(=O)C2CCCN2S(=O)(=O)c2cccc(C(F)(F)F)c2)cc1` (stereo not given), the activation was -6.05% (inactive).
Consider `CC(=O)O[C@H]1CC[C@@]2(C)[C@@H](CC[C@@H]3[C@@H]2CC[C@]2(C)[C@@H](C(C)(C)O)C[C@@H]32)C1`, for which the activation is 4% (inactive).
On to `C/C(CCc1ccccc1)=N\NC(=O)c1ccc(CN2CCOCC2)cc1`, for which the activation is 10.1% (inactive).
Regarding `COc1ccc(S(=O)(=O)N2CN(CCc3ccc(OC)c(OC)c3)c3nc4ccccc4nc32)cc1`, the activation is 1.88% (inactive).
For `O=C(CN(c1ccccc1)S(=O)(=O)c1ccc(Cl)cc1)Nc1ccccc1C(=O)N1CCCC1` the value was 8.26% (inactive).
Consider `CC1(C)CC2CC(C)(CN2c2ncnc3ccc(Br)cc23)C1` (stereo not given), for which the activation was 17.9% (inactive).
In the case of `COc1cccc(-c2nc3n(n2)C(c2ccccc2Cl)C(C(N)=O)=C(C)N3)c1` (stereo not given) it was 3.28% (inactive).
For `Cc1ccc(C(C)C)c(OCCSc2nc3ccccc3n2CC(=O)O)c1` the value was 1.93% (inactive).
With `O=S(=O)(NC1CCCCC1N1CCN(c2ccccc2F)CC1)c1ccccc1` (stereo not given), the activation was 19.1% (inactive).
With `O=C(CCS(=O)(=O)c1ccccc1Cl)Nc1ccc(S(=O)(=O)Nc2ncccn2)cc1`, the activation is 7.81% (inactive).
As to `O=C(NC1CCCC1)C(c1ccc(N2CCOCC2)cc1)N(C(=O)c1ccco1)c1ccccc1F` (stereo not given), the activation is 4.16% (inactive).
In the case of `Cc1cccc(CC2(O)C(=O)Nc3ccccc32)n1` (stereo not given) it was 12.3% (inactive); in that of `CCC(C)NC(=O)C1CCC(=O)N1Cc1ccc(C)cc1` (stereo not given), 19.6% (inactive); in that of `O=C(NCc1ccccc1)C(c1ccco1)N(C(=O)c1csnn1)c1ccccc1F` (stereo not given), -7% (inactive).
As for `COCCNC(=O)C1CCN(C(=O)C2CC(=O)N(c3ccc(C)cc3)C2)CC1` (stereo not given), the activation was 7.97% (inactive).
Turning to `Cc1ccc(C(=O)O)cc1N1C(=O)CCCC1=O`, the activation was 17.6% (inactive).
Regarding `Cc1ccc(/C=C2\CCn3c2nc2cc(C(=O)O)ccc2c3=O)c(C)c1`, the activation is 17.1% (inactive).
As for `COCCCNS(=O)(=O)c1cccc(S(=O)(=O)c2cccc(S(=O)(=O)NCCCOC)c2)c1`, the activation is -13.2% (inactive).
In the case of `O=C(CCCCCn1c(=S)[nH]c2ccsc2c1=O)NC1CCCCC1` it was 16.9% (inactive); in that of `CC(=O)NC1=NC(=O)CS1`, 15.2% (inactive).
Take `O=C(CSc1nnc(-c2cccs2)n1Cc1ccco1)c1ccc2c(c1)OCO2`: the activation was 22.8% (inactive).
With `OC1CCCN(c2ncnc3c2nnn3Cc2c(F)cccc2Cl)C1` (stereo not given), the activation was 20.4% (inactive).
Take `CCOC(=O)C1(Cc2ccc(O)cc2)NC(c2ccccc2F)C2C(=O)N(C)C(=O)C21` (stereo not given): the activation was 24% (inactive).
In the case of `CN1CCN(c2cc(=O)n(-c3ccc(Cl)cc3)c(=O)[nH]2)CC1` it was 1.64% (inactive); in that of `Cc1cc(C)n(-c2nnc(C)n2NC(=O)c2cccc(Cl)c2)n1`, 9.43% (inactive).
Turning to `Nc1scc(-c2ccncc2)c1Cl`, the activation is 13.6% (inactive).
For `NC(=O)C1CCN(Cc2nc3c(Br)cc(Br)cc3c(=O)[nH]2)CC1` the value was 8.89% (inactive); for `CN(C)CCCOc1ccc(-c2ccc3nccn3c2)cn1`, 15.7% (inactive); for `O[C@@H]1C[C@H](c2ccccc2)N(Cc2cccs2)C[C@H]1n1cc(C2CC2)nn1`, 31.2% (inactive).
As for `Cc1ccc(NS(=O)(=O)c2c(C)[nH]c(=O)[nH]c2=O)cc1C`, the activation is 7.33% (inactive).
